Results from PubChem BioAssay (Tox21).
Results filed as inconclusive are left out. Unmarked numbers belong to inactive results. Calls of active or inactive are those of the source. The call rests on the fitted dose curve; in most records, active means well fitted cell-killing curve with a large enough effect in the repeat runs; inconclusive means weak or mixed curves, or effect the other way; inactive means flat fitted curve, though single readings scatter.

Test: qHTS RealTime-Glo MT Cell Viability Assay in HepG2 cells - 40 hour (AID 1224870); further: nearly all actives have a fitted effect of over 50% in size
Conditions: RealTime-Glo luminescence; series mostly up to 76.8 µM; activity change, negative = cytotoxic: at the top concentration
Procedure, shortened: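 HepG2 cells mixed with RealTime-Glo MT reagents (NanoLuc plus cell-permeant prosubstrate) were seeded at 600 cells/well, incubated 5 h at 37 C/5% CO2, then pinned with compounds in DMSO; nonlytic luminescence tracked viability during 40 h treatment.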
On the % scale 0 is the no-effect control and ±100 the full control effect; potency means the concentration at half of the fitted maximal effect.

Structure (SMILES) | Potency | activity change, negative = cytotoxic
CCN(CC)C(=O)c1cc(S(=O)(=O)Cc2ccccc2)c(N2CCC(c3ccccc3)CC2)cc1N(CC)CCN(C)C | 13.6 µM (active) | –
Clc1nnc(Cl)c2ccccc12 | – | 20.4%
O=[N+]([O-])c1cccc(C(F)(F)F)c1 | – | 0.771%
CC(C)(C)NSc1nc2ccccc2s1 | – | 0.0406%
CC(C)(c1cc(Br)c(OCC(Br)CBr)c(Br)c1)c1cc(Br)c(OCC(Br)CBr)c(Br)c1 (stereo not given) | – | -1.45% [at 35.3 µM]
CCC(CC)(CC(=O)Nc1cccc(/C=C/c2nc(C3CCC3)cs2)c1)C(=O)O | – | -4.64% [at 35.3 µM]
COc1cc(/C=C/c2ccccc2)oc(=O)c1 | – | 0.625%
CCOC(=O)NNc1ccc(N(CC)CC(C)O)nn1 (stereo not given) | – | 5% [at 35.3 µM]
O=C1CCCCCCCCCCCCCCCO1 | – | 0.219%
COCCOc1cc2cc(C(=O)NC3CCN(C(C)C)CC3)n(CC(=O)Nc3ccc(Cl)cn3)c2cn1 | – | -0.675%
CC1=Nc2ccccc2C1(C)C | – | 0.466%
O=C1C(c2[nH]c3ccc(S(=O)(=O)O)cc3c2O)=Nc2ccc(S(=O)(=O)O)cc21 | – | -5.26%
c1ccc(SSc2ccccc2)cc1 | – | 1.96%
S=C([S-])NCCNC(=S)[S-].S=C([S-])NCCNC(=S)[S-].[Mn+2].[Zn+2] | – | -12.2% [at 35.3 µM]
O=C(O)Cc1ccccc1Nc1c(Cl)cccc1Cl | inactive | –
Nc1ccc(NCCO)c([N+](=O)[O-])c1 | – | -4.5%
CC(CO)Oc1ccccc1 (stereo not given) | – | 1.67%
O=C(/C=C/c1ccc(O)c(O)c1)O[C@@H](C(=O)O)[C@@H](OC(=O)/C=C/c1ccc(O)c(O)c1)C(=O)O | – | -0.846%

Structure (SMILES) | Potency | activity change, negative = cytotoxic
C#Cc1ccc(-c2ccccc2F)cc1 | – | 0.52% [at 35.3 µM]
CCC(COC(=O)CCS)(COC(=O)CCS)COC(=O)CCS | – | 1.91%
Cl[Si](Cl)(c1ccccc1)c1ccccc1 | – | -1.65%
NC(=S)NC(N)=S | – | -3.33%
CCCCCCC1CCCC(=O)O1 (stereo not given) | – | -1.63%
C=Cc1ccccc1C=C | – | 1.07% [at 200 µM]
C=C(C)C(=O)OCCCCCCCCCC | – | 2.54%
CC(C)CCOC(=O)/C=C/c1ccccc1 | – | 3%
CCc1ccc(Br)cc1 | – | -8.7%
CC1=CCC(=C(C)C)CC1 | – | -2.91%
Cc1c(C)c2c(c(C)c1OC(=O)c1cccnc1)CC[C@@](C)(CCC[C@H](C)CCC[C@H](C)CCCC(C)C)O2 | – | 6% [at 35.3 µM]
Cc1cccc(C(=O)O)c1O | – | 1.37% [at 35.3 µM]
CCCNCCC | – | 0.249%
Cc1cccc2cccnc12 | – | -0.0059%
Nc1nc2c(ncn2COCCO)c(=O)[nH]1 | – | 0.542% [at 35.3 µM]
CCC(C)[O-].CCC(C)[O-].CCOC(=O)/C=C(/C)[O-].[Al+3] | – | 0.0429%
Cc1ccc(C(C)C)cc2c(C)ccc1-2 | – | -0.647% [at 35.3 µM]
